This is an account of results in PubChem BioAssay (Tox21).

SMILES strings stand for the structures. Several values for one entry are separate records, joined by “and”; a condition that tells them apart may be missing. Equal entries are not always repeated. Results filed as inconclusive are left out. Activity calls are given as the source filed them. Unless noted, the call rests on the fitted dose curve; in most records, active means well fitted curve in the direction sought with a large enough effect in the repeat runs; inconclusive means weak or mixed curves; inactive means no such curve, though single readings can be large; an effect the other way counts as inactive or inconclusive.

Assay [1] in a line: qHTS assay to identify small molecule antagonists of the glucocorticoid receptor (GR) signaling pathway - cell viability counter screen (AID 720693). Further: nearly all actives have a fitted effect of over 55% in size. Further: potency means the concentration at half of the fitted maximal effect.
Assay [2] can be described thus: qHTS assay for identifying genotoxic compounds that show differential cytotoxicity against isogenic chicken DT40 cell lines with known DNA damage response pathways - wild type cell line (AID 743012). Further: nearly all actives have a fitted effect of over 60% in size. Further: potency means the concentration at half of the fitted maximal effect. A digest of the protocol: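 Cytotoxicity in repair-proficient parental chicken DT40 cells serves as the comparator for Rad54/Ku70- and Rev3-deficient lines. Cells were exposed to compounds for 40 h at 37 C/5% CO2, and ATP-based luminescence (CellTiter-Glo) measured viability.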
Background: qHTS replaces the single test concentration by a dilution series.

A short description of assay [3]: qHTS assay for identifying genotoxic compounds that show differential cytotoxicity against isogenic chicken DT40 cell lines with known DNA damage response pathways - Rev3 mutant cell line (AID 743014). Further: nearly all actives have a fitted effect of over 55% in size. Further: potency means the concentration at half of the fitted maximal effect.
The nature of assay [4]: qHTS assay for identifying genotoxic compounds that show differential cytotoxicity against isogenic chicken DT40 cell lines with known DNA damage response pathways - Rad54/Ku70 mutant cell line (AID 743015). Further: nearly all actives have a fitted effect of over 60% in size. Further: potency means the concentration at half of the fitted maximal effect.
Assay [5] is described as follows: qHTS assay to identify small molecule antagonists of the androgen receptor (AR) signaling pathway - cell viability counter screen (AID 743033; further: nearly all actives have a fitted effect of over 45% in size; further: potency means the concentration at half of the fitted maximal effect).
The target in assay [6] is Androgen receptor (Homo sapiens) (UniProt P10275). Nature of the assay: qHTS assay to identify small molecule antagonists of the androgen receptor (AR) signaling pathway (AID 743035; active means well fitted inhibition curve with a large enough effect in the signal ratio in the repeat runs, not every such curve was filed as active; the % refers to the signal ratio). The essentials:
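Steps: seed AR-UAS-bla GripTite HEK293 cells, incubate 4 h at 37C; pin in test compound, then add agonist R1881; incubate 16 h at 37C; add LiveBLAzer B/G FRET substrate, 2 h at room temperature; read fluorescence.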

Assay [7] shares this target. Description: qHTS assay to identify small molecule agonists of the androgen receptor (AR) signaling pathway (AID 743036; active means well fitted activation curve with a large enough effect in the signal ratio in the repeat runs, with a control signal flat, not every such curve was filed as active; the % refers to the signal ratio). A digest of the protocol: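 AR-UAS-bla HEK293 cells, plated 4 h before dosing, were treated with compound for 16 h at 37C. beta-Lactamase reporter read after 2 h with LiveBLAzer B/G FRET substrate at room temperature.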
For assay [8] the target is unchanged. Nature of the assay: qHTS assay to identify small molecule agonists of the androgen receptor (AR) signaling pathway using the MDA cell line (AID 743040; further: nearly all actives have a fitted effect of over 20% in size). A digest of the protocol: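 Cell-based luciferase reporter: MDA-kb2, MMTV promoter (AR + GR response elements). 16 h compound exposure at 37C; ONE-Glo, 30 min RT, luminescence.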
Assay [9] can be described thus: qHTS assay to identify small molecule antagonists of the androgen receptor (AR) signaling pathway using the MDA cell line - cell viability counter screen (AID 743041; further: nearly all actives have a fitted effect of over 45% in size). The essentials: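 In this qHTS counter assay, fluorescence intensity after CellTiter-Fluor addition indicated viability of MDA-kb2 AR-luc cells given compounds and R1881 for 16 h at 37C.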
The target in assay [10] is Androgen receptor (Homo sapiens) (UniProt P10275). Nature of the assay: qHTS assay to identify small molecule antagonists of the androgen receptor (AR) signaling pathway using the MDA cell line (AID 743042; further: nearly all actives have a fitted effect of over 55% in size; further: potency means the concentration at half of the fitted maximal effect). The essentials: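 MDA-kb2 cells (human breast carcinoma, stably carrying an MMTV-luciferase reporter responsive to AR and GR) were plated at 3,000 cells/well and preincubated 5 hr at 37C, then given compound plus R1881 agonist for 16 h. ONE-Glo luminescence was read.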

Assay [11] can be described thus: qHTS assay to identify small molecule antagonists of the thyroid receptor (TR) signaling pathway - cell viability counter screen (AID 743064). Further: nearly all actives have a fitted effect of over 50% in size. Further: potency means the concentration at half of the fitted maximal effect. The essentials:
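GH3.TRE-Luc rat pituitary cells dosed after 4 hr plating, co-stimulated with T3 at 1 nM final, incubated 23.5 h at 37 C. Viability measured in the same wells by CellTiter-Fluor fluorescence after 30 min further at 37 C.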

Assay [12] can be described thus: qHTS assay to identify small molecule antagonists of the thyroid receptor (TR) signaling pathway (AID 743065). Further: nearly all actives have a fitted effect of over 55% in size. Further: potency means the concentration at half of the fitted maximal effect. A digest of the protocol:
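GH3.TRE-Luc rat pituitary cells carrying two TR response elements driving luciferase were plated for 4 h, given compound plus 1 nM T3 (final), and incubated 23.5 h at 37 C. ONE-Glo luminescence measured reporter inhibition; CellTiter-Fluor fluorescence tracked cytotoxicity.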

For assay [13], the system named is thyroid hormone receptor (rat, GH3 cells). Nature of the assay: qHTS assay to identify small molecule agonists of the thyroid receptor (TR) signaling pathway (AID 743066; calls by dose curve).
For assay [14], the target named is Estrogen receptor (Homo sapiens) (UniProt P03372). Nature of the assay: qHTS assay to identify small molecule antagonists of the estrogen receptor alpha (ER-alpha) signaling pathway (AID 743069; active means well fitted curve in the direction sought with a large enough effect in the signal ratio in the repeat runs, not every such curve was filed as active; the % refers to the signal ratio; further: potency means the concentration at half of the fitted maximal effect). The essentials:
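A 17beta-estradiol challenge was applied right after compound transfer to ER-alpha-UAS-bla HEK293 cells previously kept in charcoal-stripped serum. Plates stood 18 hr at 37C and 5% CO2; fluorescence was read following 2 hr FRET substrate loading at room temperature.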

Assay [15] is described as follows: qHTS assay to identify small molecule antagonists of the estrogen receptor alpha (ER-alpha) signaling pathway - cell viability counter screen (AID 743074; calls by dose curve;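 further: HEK293 cells carrying ER-alpha-UAS-bla reporter stimulated with 17beta-estradiol; nearly all actives have a fitted effect of over 45% in size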).
The target in assay [16] is Estrogen receptor (Homo sapiens) (UniProt P03372). Description: qHTS assay to identify small molecule agonists of the estrogen receptor alpha (ER-alpha) signaling pathway (AID 743075; calls by dose curve;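 further: HEK293 GripTite cells with ER-alpha and UAS-driven beta-lactamase reporter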).
For assay [17] the target is unchanged. Nature of the assay: qHTS assay to identify small molecule agonists of the estrogen receptor alpha (ER-alpha) signaling pathway using the BG1 cell line (AID 743079). Further: nearly all actives have a fitted effect of over 20% in size. Further: potency means the concentration at half of the fitted maximal effect.
Assay [18] can be described thus: qHTS assay to identify small molecule antagonists of the estrogen receptor alpha (ER-alpha) signaling pathway using the BG1 cell line (AID 743080; calls by dose curve;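 further: BG1 cells stimulated with 17beta-estradiol alongside compound; nearly all actives have a fitted effect of over 25% in size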; further: potency means the concentration at half of the fitted maximal effect). The essentials: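 Readout is ONE-Glo luminescence, taken 30 min at room temperature after reagent addition, preceded by a CellTiter-Fluor viability read; BG1-Luc-4E2 cells had received compound and 17beta-estradiol for 21.5 h at 37 C.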

Assay [19] can be described thus: qHTS assay to identify small molecule antagonists of the estrogen receptor alpha (ER-alpha) signaling pathway using the BG1 cell line - cell viability counter screen (AID 743081).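 Further: compound given together with 17beta-estradiol as the ER stimulus; series mostly up to about 70 µM; nearly all actives have a fitted effect of over 45% in size.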
For assay [20], the target named is Aromatase (Homo sapiens) (UniProt P11511). Description: qHTS assay to identify aromatase inhibitors (AID 743083). Further: nearly all actives have a fitted effect of over 55% in size. Further: potency means the concentration at half of the fitted maximal effect.
Aromatase (Homo sapiens), sequence (P11511 whole entry, looked up): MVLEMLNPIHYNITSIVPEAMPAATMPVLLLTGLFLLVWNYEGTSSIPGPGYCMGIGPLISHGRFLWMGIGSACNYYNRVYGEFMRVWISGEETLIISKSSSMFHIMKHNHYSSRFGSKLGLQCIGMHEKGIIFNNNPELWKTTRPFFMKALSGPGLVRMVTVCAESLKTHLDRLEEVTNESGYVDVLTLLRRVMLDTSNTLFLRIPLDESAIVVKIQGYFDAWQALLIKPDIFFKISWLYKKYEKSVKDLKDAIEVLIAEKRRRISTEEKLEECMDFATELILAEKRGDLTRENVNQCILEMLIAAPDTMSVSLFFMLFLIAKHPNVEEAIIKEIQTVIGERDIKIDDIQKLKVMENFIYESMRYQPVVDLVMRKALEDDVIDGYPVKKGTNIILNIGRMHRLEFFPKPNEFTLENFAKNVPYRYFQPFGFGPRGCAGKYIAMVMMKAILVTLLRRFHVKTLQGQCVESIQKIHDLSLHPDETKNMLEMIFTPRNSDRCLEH

Estrogen receptor (Homo sapiens), sequence (P03372 whole entry, looked up): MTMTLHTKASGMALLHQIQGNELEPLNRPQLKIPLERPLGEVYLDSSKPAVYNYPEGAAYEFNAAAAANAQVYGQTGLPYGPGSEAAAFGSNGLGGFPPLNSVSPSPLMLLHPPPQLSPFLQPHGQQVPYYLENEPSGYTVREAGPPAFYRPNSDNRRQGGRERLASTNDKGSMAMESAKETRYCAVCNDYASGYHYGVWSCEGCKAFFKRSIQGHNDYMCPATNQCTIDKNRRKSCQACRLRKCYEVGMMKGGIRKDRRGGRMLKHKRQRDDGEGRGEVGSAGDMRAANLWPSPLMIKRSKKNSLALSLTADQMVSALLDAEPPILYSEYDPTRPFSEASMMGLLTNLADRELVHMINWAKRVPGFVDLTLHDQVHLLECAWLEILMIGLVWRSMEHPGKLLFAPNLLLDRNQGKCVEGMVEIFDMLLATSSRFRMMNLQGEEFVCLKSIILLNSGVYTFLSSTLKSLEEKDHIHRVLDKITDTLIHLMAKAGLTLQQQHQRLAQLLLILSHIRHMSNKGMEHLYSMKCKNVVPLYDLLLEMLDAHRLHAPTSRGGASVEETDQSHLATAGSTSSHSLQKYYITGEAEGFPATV
Androgen receptor (Homo sapiens), sequence (P10275 whole entry, looked up): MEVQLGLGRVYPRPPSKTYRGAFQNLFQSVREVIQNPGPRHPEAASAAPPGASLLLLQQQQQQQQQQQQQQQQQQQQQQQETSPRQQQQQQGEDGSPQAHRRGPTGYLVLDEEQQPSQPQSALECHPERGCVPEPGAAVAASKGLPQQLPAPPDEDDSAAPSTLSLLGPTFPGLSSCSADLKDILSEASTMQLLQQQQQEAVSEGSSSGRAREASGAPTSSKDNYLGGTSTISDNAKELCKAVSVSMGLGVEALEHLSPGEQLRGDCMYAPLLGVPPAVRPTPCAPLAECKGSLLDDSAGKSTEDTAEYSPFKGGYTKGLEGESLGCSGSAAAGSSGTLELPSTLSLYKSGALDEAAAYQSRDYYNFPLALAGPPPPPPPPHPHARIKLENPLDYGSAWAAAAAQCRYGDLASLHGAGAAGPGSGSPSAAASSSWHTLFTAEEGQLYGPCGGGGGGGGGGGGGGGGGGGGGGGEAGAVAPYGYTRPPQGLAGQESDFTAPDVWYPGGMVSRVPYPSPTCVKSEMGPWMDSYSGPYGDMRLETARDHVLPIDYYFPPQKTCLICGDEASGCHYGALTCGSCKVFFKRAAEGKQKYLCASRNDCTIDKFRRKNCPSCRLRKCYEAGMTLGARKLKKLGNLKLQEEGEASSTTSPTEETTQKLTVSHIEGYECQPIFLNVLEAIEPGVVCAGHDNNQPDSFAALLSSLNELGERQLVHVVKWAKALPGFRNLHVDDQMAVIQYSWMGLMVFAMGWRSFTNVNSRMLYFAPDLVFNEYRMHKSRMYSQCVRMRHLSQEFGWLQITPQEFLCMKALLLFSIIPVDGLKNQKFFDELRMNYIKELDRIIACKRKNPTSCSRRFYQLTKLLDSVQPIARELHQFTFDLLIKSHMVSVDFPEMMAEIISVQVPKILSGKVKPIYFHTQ

As for `CC(=O)NC1CCSC1=O` (stereo not drawn), the Potency result in assay [1], in assay [2], in assay [3], in assay [4], in [5] and in assay [6] was “inactive” throughout. The Potency result in [8], in assay [9], in assay [10], in assay [11], in assay [12] and in assay [13] was “inactive” throughout. In addition, the Potency entry in [14], in assay [15], in assay [16], in [17], in [18] and in assay [19] was “inactive” each time. Besides, the Potency result in assay [20] is “inactive”. The compound was classed as inactive in [7].
In the case of `C/C(=C\c1ccccc1)[N+](=O)[O-]`, the Potency in assay [1] is 17.4 µM (active); in [2], 5.45 µM (active); in [3], 4.33 µM (active); in assay [4], 4.33 µM (active); in [5], 24.5 µM (active); in assay [10] it was 27.3 µM (active). The Potency was 13.7 µM (active) in [11], 6.86 µM (active) in [12], 2.45 µM [cytotoxic] (active) in assay [14] and 19.3 µM (active) in assay [20]. The Potency entry in assay [8] and in assay [16] was “inactive” in each case.
`O=[N+]([O-])C(Br)(CO)CO`: the Potency entry in assay [1], in assay [5], in [8], in assay [9], in assay [10] and in assay [13] was “inactive” throughout. Also, the Potency result in [14], in [15], in assay [16], in [17], in [18] and in assay [19] was “inactive” throughout. For the same compound, the Potency result in [20] is “inactive”. Besides, the Potency was 8.41 µM (active) and 6.11 µM (active) in [2]; 18.8 µM (active) and 7.7 µM (active) in assay [3]; 26.6 µM (active) and 12.2 µM (active) in assay [4]; 23.7 µM (active) and 21.7 µM (active) in [11]; 23.7 µM (active) and 24.3 µM (active) in assay [12]. For the same compound, the call in assay [7] was inactive.
For `S=C=NCc1ccccc1`, the Potency entry in [1], in assay [2], in [3], in assay [4], in [5] and in assay [8] was “inactive” in each case. Also, the Potency entry in assay [10], in [11], in assay [15], in assay [19] and in [20] was “inactive” in each case. Moreover, the compound was classed as inactive in assay [7].
Turning to `O=C(C(Cl)(Cl)Cl)C(Cl)(Cl)Cl`, the Potency entry in assay [1], in assay [2], in assay [3], in assay [4], in assay [5] and in assay [6] was “inactive” each time. Also, the Potency result in [8], in [9], in assay [10], in assay [11], in assay [12] and in [13] was “inactive” throughout. For the same compound, the Potency entry in assay [14], in [15], in [16], in [17], in assay [18] and in assay [19] was “inactive” throughout. Also, the Potency result in assay [20] was “inactive”. The compound was called inactive in assay [7].
As to `Cc1ccc(N)cc1C`, the Potency result in [1], in assay [2], in assay [3], in [4], in assay [5] and in [9] was “inactive” throughout. Moreover, the Potency entry in assay [11], in assay [12], in assay [13], in assay [14], in assay [15] and in [16] was “inactive” each time. Further, the Potency entry in assay [18], in assay [19] and in assay [20] was “inactive” in each case. In addition, the Potency in assay [17] is 49 µM (active).
In the case of `Cc1ccc(-c2c(Cl)nc(C#N)n2S(=O)(=O)N(C)C)cc1`, the Potency entry in [1], in [8] and in assay [19] was “inactive” in each case. In addition, the Potency in assay [2] was 61.1 µM (active); in assay [3] it was 61.1 µM (active); in assay [4], 61.1 µM (active); in assay [5], 43.6 µM (active); in assay [10], 54.4 µM (active); in [11], 54.4 µM (active). The Potency is 13.7 µM (active) in [12] and 54.4 µM (active) in assay [18].
Turning to `COP(=S)(OC)Oc1cc(Cl)c(I)cc1Cl`, the Potency entry in assay [1], in assay [2], in assay [3], in [4], in assay [5] and in [8] was “inactive” each time. Moreover, the Potency result in assay [9], in assay [10], in assay [11], in assay [13], in assay [15] and in assay [19] was “inactive” throughout. Moreover, the Potency entry in [20] is “inactive”.
